Results taken from PubChem BioAssay (NCI).
About 83,000 compounds went through this panel and 20% of them were active in at least one assay; those are over-represented in the sample as a whole.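 In brief: 96-well plates, 48 h treatment, single concentration, percent growth endpoint.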 Unmarked numbers belong to inactive results. Active and inactive are the calls of the source. Rule for the calls: active = growth percent below 10; inactive = the rest.

Experiments:
Experiment in all cases: NCI-60 one-dose screen, 48 h (100 = growth as untreated, 0 = no growth, -100 = all killed)
Details in all cases: 10 µM unless noted
DU-145 prostate = tested on: DU-145 prostate
K-562 leukemia = tested on: K-562 leukemia
MALME-3M melanoma = tested on: MALME-3M melanoma
MDA-MB-231 breast = tested on: MDA-MB-231 breast
RXF 393 renal = tested on: RXF 393 renal
SF-268 CNS = tested on: SF-268 CNS
SF-295 CNS = tested on: SF-295 CNS
SF-539 CNS = tested on: SF-539 CNS
UACC-257 melanoma = tested on: UACC-257 melanoma
M14 melanoma = tested on: M14 melanoma
HCT-15 colon = tested on: HCT-15 colon
HT29 colon = tested on: HT29 colon
SNB-75 CNS = tested on: SNB-75 CNS
SNB-19 CNS = tested on: SNB-19 CNS
U251 CNS = tested on: U251 CNS
PC-3 prostate = tested on: PC-3 prostate
SK-MEL-5 melanoma = tested on: SK-MEL-5 melanoma
UACC-62 melanoma = tested on: UACC-62 melanoma
LOX IMVI melanoma = tested on: LOX IMVI melanoma
SK-MEL-28 melanoma = tested on: SK-MEL-28 melanoma

| Compound | growth (DU-145 prostate) | growth (K-562 leukemia) | growth (MALME-3M melanoma) | growth (MDA-MB-231 breast) | growth (RXF 393 renal) | growth (SF-268 CNS) | growth (SF-295 CNS) | growth (SF-539 CNS) | growth (UACC-257 melanoma) | growth (M14 melanoma) | growth (HCT-15 colon) | growth (HT29 colon) | growth (SNB-75 CNS) | growth (SNB-19 CNS) | growth (U251 CNS) | growth (PC-3 prostate) | growth (SK-MEL-5 melanoma) | growth (UACC-62 melanoma) | growth (LOX IMVI melanoma) | growth (SK-MEL-28 melanoma) |
| --- | --- | --- | --- | --- | --- | --- | --- | --- | --- | --- | --- | --- | --- | --- | --- | --- | --- | --- | --- | --- |
| COc1cc(-c2csc(NC(=O)Nc3cccc(C(F)(F)F)c3)n2)cc(OC)c1OC | 55.9% | 31.6% | 88.3% | 63.8% | 71.4% | 65% | 21.7% | 67.1% | 83.2% | 47.8% | 30.9% | 62.6% | 62.4% | 46.1% | 34.1% | 18.6% | 28.7% | 40% | 62.3% | 72.8% |
| CC(=O)OC1Oc2cc(C)c(C)cc2-c2oc(=O)c(-c3cc4ccccc4oc3=O)cc21 (stereo not given) | 89.7% | 106% | 107% | 92.4% | -1.16% (active) | 61.3% | 76% | 88.4% | 117% | 96.3% | 117% | 110% | 92.5% | 116% | 66.6% | 91.9% | 115% | 102% | 84.7% | 152% |
| O=c1[nH]cnc2nc[nH]c12 | 170% | 49.3% | 110% | 99% | 107% | 147% | 93.8% | 97.3% | 117% | 109% | 107% | 97.9% | 90.8% | 107% | 103% | 135% | 102% | 102% | 98.4% | 97.9% |
| COc1cccc(OCC(O)CN2CCN(c3ccccc3)CC2)c1 (stereo not given) | 116% | 92.4% | 145% | 108% | 163% | 106% | 113% | 100% | 134% | 104% | 117% | 103% | 96.5% | 105% | 108% | 109% | 108% | 94.3% | 104% | 81.4% |
| NC(=O)Nc1ccc2ncnc(Nc3cccc(O)c3)c2c1 | 90.4% | 103% | 121% | 104% | 111% | 85.4% | 98.1% | 109% | 99.8% | 102% | 108% | 106% | 102% | 93.1% | 87.9% | 102% | 101% | 105% | 101% | 114% |
| CCCc1n(Cc2ccc3ccccc3n2)cc[n+]1Cc1ccc2ccccc2c1 | 28.6% | 5.05% (active) | -27.3% (active) | -5.49% (active) | 3.02% (active) | 17% | 4.45% (active) | 12.7% | -9.42% (active) | 3.06% (active) | 82% | 3.72% (active) | -6% (active) | 7.24% (active) | 11.2% | 5.35% (active) | -91.9% (active) | -46.7% (active) | -63.8% (active) | 9.91% (active) |
| Cc1ccc(NC(=O)c2[nH]c(SCCN(C)C)nc2-c2ccc(F)cc2)cc1C#Cc1cnc2cccnn12 | -19% (active) | -37.3% (active) | -9.58% (active) | -7.2% (active) | -61.6% (active) | -23.4% (active) | 93.1% | -84.4% (active) | 12.7% | -75.1% (active) | -19.6% (active) | -14.9% (active) | -59.7% (active) | 21.4% | -58.8% (active) | 34% | 45.5% | 35.8% | -49.2% (active) | -72.4% (active) |
| CCSc1ccc([C@@H]2[C@@H](O)C(=O)N2c2cc(OC)c(OC)c(OC)c2)cc1 | 12.5% | 7.65% (active) | 71% | 23.6% | 35.9% | 31.4% | 18.1% | 1.7% (active) | 66.5% | 10.4% | 14.1% | 9.27% (active) | 85.8% | 35.5% | 21% | 28.1% | 0.317% (active) | 40.4% | 25.9% | 71% |
| COc1ccc(/C(=C\c2cc(OC)c(OC)c(OC)c2)C(=O)N2CCN(c3ccccc3)CC2)cc1O | 115% | 104% | 104% | 95.1% | 98.2% | 101% | 96.2% | 92.1% | 93.1% | 105% | 97.2% | 101% | 77.4% | 97.6% | 96.3% | 84.4% | 97.1% | 88.4% | 94% | 105% |
| CCOC(CN1CCN(CC(C)C(=O)c2ccccc2)CC1)c1ccccc1 (stereo not given) | 112% | 115% | 105% | 95.5% | 99.5% | 113% | 92.6% | 111% | 93.2% | 114% | 100% | 108% | 79% | 97.8% | 90.5% | 93.6% | 90.1% | 105% | 101% | 98% |
| COc1ccc(/C=C(/C(=O)N2CCN(c3ccccc3)CC2)c2cc(OC)c(OC)c(OC)c2)cc1N | 15.2% | 6.11% (active) | 66.3% | 22.1% | -1.82% (active) | 46.6% | 7.2% (active) | -17.4% (active) | 69.2% | 1.47% (active) | 14.6% | 7.35% (active) | 53.3% | 24.5% | 14.5% | 26.7% | 7.37% (active) | 27.9% | 27.2% | 64% |
| COc1ccc(C2=NN(C=O)C(c3ccc(OS(=O)(=O)c4ccc(C)cc4)c(OC)c3)C2)cc1 (stereo not given) | 72.8% | 16% | 45.9% | 56.4% | 82.7% | 68.7% | 41.6% | 66.9% | 42.9% | 58.8% | 61.8% | 35% | 68.9% | 62.5% | 60.3% | 48.4% | 6.93% (active) | 50.1% | 57.3% | 75.5% |
| COc1cc(/C=C/c2ccc3c(Br)cc(Br)c(O)c3n2)ccc1O | 42.2% | -44.5% (active) | 53.7% | 53% | 1.71% (active) | 22.8% | 27.4% | 21.5% | 25.1% | 27.1% | 27.6% | 36.7% | 36.5% | 23.4% | 16.4% | 12.9% | 27.5% | 10% | 29.5% | 23.3% |
| Cc1ccc(NC(=O)c2nc(S(C)(=O)=O)oc2-c2ccc(F)cc2)cc1Nc1ccc2ncn(C)c(=O)c2c1 | 57.8% | -22.8% (active) | 23.7% | 31% | 45% | 68.3% | 98.8% | 95.3% | 82.5% | 39.4% | 3.34% (active) | 15.8% | 105% | 126% | 69.7% | 88.6% | 78.9% | 85.8% | -71.5% (active) | 82.1% |
| CCN(CC)C(Cl)=Nc1ccc(Cl)cc1 | 119% | 121% | 116% | 102% | 107% | 106% | 97.1% | 106% | 98.8% | 107% | 98.1% | 97.3% | 88.5% | 95.5% | 94% | 103% | 102% | 102% | 102% | 106% |
| COc1ccc([C@@H]2[C@@H](Cl)C(=O)N2c2cc(OC)c(OC)c(OC)c2)cc1C | 12.9% | 9.59% (active) | 76% | 18.3% | 19.8% | 30.2% | 15.7% | 3.27% (active) | 80.7% | 11.7% | 15.8% | 11.1% | 75.6% | 33.6% | 12.9% | 28.9% | -13.8% (active) | 35.3% | 24.4% | 70.7% |
| COCCOCCOCc1n(Cc2ccc3ccccc3n2)c2ccccc2[n+]1Cc1ccc2ccccc2c1 | 24.6% | 2.47% (active) | -7.52% (active) | 8.58% (active) | -19.9% (active) | 20% | -12.3% (active) | 15.8% | -8.67% (active) | -0.723% (active) | 78.3% | -4.5% (active) | -5.72% (active) | 11.6% | 12.4% | 5.71% (active) | -94.1% (active) | -38.5% (active) | -76% (active) | 8.66% (active) |
| COc1ccc(/C=C2\N=C(c3cccnc3)N(c3ccccc3)NC2=O)cc1 | 104% | 107% | 97.4% | 92.1% | 89.9% | 91.9% | 95.2% | 103% | 102% | 92.8% | 95.1% | 107% | 80.6% | 96.8% | 106% | 74.2% | 98.7% | 95.4% | 92.7% | 129% |
| COc1ccc2[nH]cc(C(c3ccc(Cl)cc3)N3CCCC3)c2c1 (stereo not given) | 101% | 90.2% | 72.8% | 94.6% | 82.9% | 92.5% | 94% | 98.2% | 91.9% | 95% | 89.7% | 102% | 90% | 105% | 92% | 74.8% | 88.5% | 92.5% | 90.7% | 111% |
| CC(=O)c1c(C)nc(-c2cc(C)cc(Cl)c2)nc1-c1cccc(Oc2ccccc2)c1 | 85.8% | 19.9% | 74.8% | 55% | 90.5% | 71% | 77.3% | 86% | 81.1% | 31.7% | 60.2% | 39.5% | 72.4% | 79.3% | 76.1% | 53.4% | 77.1% | 52.1% | 78.4% | 76.2% |
| C=CCn1c(C)nc2cc(Nc3nc(N4CCCC4)nc4nc[nH]c34)ccc21 | 48.2% | -9.1% (active) | -29.3% (active) | -25% (active) | 54.4% | 29.3% | 31.2% | -18.7% (active) | 60.9% | 28.8% | 94.4% | 12.4% | -64.9% (active) | 44.9% | 21.2% | 42.6% | 49.5% | 31.7% | 37.8% | 30.3% |
| CNC(=O)c1cc(Oc2ccc(NC(=O)c3nc(S(C)(=O)=O)n(C)c3-c3ccc(F)cc3)cc2)ccn1 | 56.9% | 61% | 77.5% | 83% | 58.4% | 70.4% | 70.2% | 85.6% | 96.4% | 50.4% | 57.8% | 71.9% | 43% | 85% | 76.1% | 64.1% | 73.8% | 62% | 62.4% | 95.7% |
| C=C(C)c1ccc(/C=N/NC(N)=S)cc1 | 97.6% | 89% | 116% | 96.8% | 94.6% | 109% | 76.5% | 99.2% | 257% | 87.2% | 96% | 86.1% | 104% | 97.3% | 93.9% | 100% | 95.1% | 88.9% | 97.4% | 109% |
| CC(C)NC(=O)OCC#CCOC(=O)NC(C)C | 111% | 87.9% | 92.6% | 103% | 113% | 110% | 82.8% | 109% | 105% | 101% | 108% | 104% | 89.5% | 97.5% | 99.5% | 97% | 106% | 99.6% | 104% | 104% |
| Clc1ccc(Nc2ncnc3c2sc2ncccc23)cc1 | 20.2% | 46.6% | 65.6% | 63.9% | 32.9% | 23% | 19.1% | 6.42% (active) | 41.6% | -21.5% (active) | 47.3% | 38.1% | 47.9% | 26.3% | 28% | 54.5% | 23.4% | 11.4% | 12.2% | 74.9% |
